From PubChem BioAssay (EPA / NIEHS) come the findings set out here.

What all share (settings): mRNA level, 48 h; actives raise or lower the signal
Read-out in experiment [1]: adenosine kinase (ADK) gene, ADK (gene 132)
Briefly: LTEA_HepaRG_ADK: Life Technologies and Expression Analysis (LTEA) Assay for adenosine kinase (ADK) gene using HepaRG (AID 2283471). In a few lines:
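Read-out is ADK transcript level measured by qRT-PCR and normalised to three housekeeping genes. Cells are human HepaRG, dosed for 48 h at up to 100 uM in 0.5% DMSO. Gain or loss of signal is fitted against DMSO controls.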

Read-out in experiment [2]: Alpha-fetoprotein (AFP) gene, AFP (gene 174)
The experiment in a line: LTEA_HepaRG_AFP: Life Technologies and Expression Analysis (LTEA) Assay for Alpha-fetoprotein (AFP) gene using HepaRG (AID 2283472). In a few lines:
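qRT-PCR (Fluidigm TaqMan) readout of AFP transcript, normalized to three housekeeping genes, fitted bidirectionally against 0.5% DMSO baseline. HepaRG cells received chemicals for 48 h in serum-free induction medium, top concentration 100 uM, half-log steps.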

Read-out in the next experiment: BCL2L11 (gene 10018)
Briefly: LTEA_HepaRG_BCL2L11: Life Technologies and Expression Analysis (LTEA) Assay for Bcl-2 (BCL2L11) gene using HepaRG (AID 2283473). A digest of the protocol:
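Human hepatic HepaRG cultures are treated 48 h with test chemicals (maximum 100 uM, 0.5% DMSO vehicle). Expression of BCL2L11 is measured by qRT-PCR against ACTB, GAPDH and POLR2A, with activity in either direction scored relative to vehicle.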

Read-out in experiment [3]: Apolipoprotein A-V (APOA5) gene, APOA5 (gene 116519)
Briefly: LTEA_HepaRG_APOA5: Life Technologies and Expression Analysis (LTEA) Assay for Apolipoprotein A-V (APOA5) gene using HepaRG (AID 2283474). A digest of the protocol:
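Concentration-response of APOA5 expression in HepaRG: eight half-log doses to 100 uM, 48 h, qRT-PCR normalized to ACTB/GAPDH/POLR2A, bidirectional fitting with 0.5% DMSO as baseline.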

Read-out in experiment [4]: Apoptosis regulator Bcl-2 (Homo sapiens) (UniProt P10415)
The experiment in a line: LTEA_HepaRG_BCL2: Life Technologies and Expression Analysis (LTEA) Assay for Bcl-2 gene using HepaRG (AID 2283475). A digest of the protocol: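 qRT-PCR read-out (Fluidigm TaqMan) of BCL2 transcript, normalised to three housekeeping genes, after 48 h chemical exposure of HepaRG cells; 8-point half-log series, top 100 uM, 0.5% DMSO vehicle. Gain or loss of signal fitted relative to DMSO baseline.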

Read-out in experiment [5]: Bcl-2 (BID) gene, BID (gene 637)
Briefly: LTEA_HepaRG_BID: Life Technologies and Expression Analysis (LTEA) Assay for Bcl-2 (BID) gene using HepaRG (AID 2283476). A digest of the protocol:
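HepaRG, 48 h exposure, 8-pt half-log series, top 100 uM, 0.5% DMSO vehicle, duplicates. Readout: BID mRNA by TaqMan qRT-PCR; housekeeping-normalized; bidirectional curve fit vs DMSO baseline.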

Read-out in a further experiment: Caspase-3 (Homo sapiens) (UniProt P42574)
Briefly: LTEA_HepaRG_CASP3: Life Technologies and Expression Analysis (LTEA) Assay for cysteine-aspartic acid protease (CASP3) using HepaRG (AID 2283477). In a few lines:
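Transcript-level assay: CASP3 mRNA in human HepaRG after 48 h treatment, eight half-log concentrations from 100 uM in 0.5% DMSO, quantified by qRT-PCR.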

Read-out in experiment [6]: Cytochrome P450 (CYP24A1), CYP24A1 (gene 1591)
The experiment in a line: LTEA_HepaRG_CYP24A1: Life Technologies and Expression Analysis (LTEA) Assay for Cytochrome P450 (CYP24A1) using HepaRG (AID 2283478). In a few lines: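 Gene expression of CYP24A1 by TaqMan qRT-PCR in HepaRG after 48 h treatment, highest concentration 100 uM; activity fitted in both directions relative to DMSO vehicle.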

Read-out in experiment [7]: Cytochrome P450 (CYP1A2), CYP1A2 (gene 1544)
Briefly: LTEA_HepaRG_CYP1A2: Life Technologies and Expression Analysis (LTEA) Assay for Cytochrome P450 (CYP1A2) using HepaRG (AID 2283479). In a few lines:
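In duplicate wells, HepaRG cultures maintained in 0.5% DMSO were treated 48 h across an 8-point, half-log series topping at 100 uM; phenobarbital (1 mM) served as induction control. Expression was read by qRT-PCR.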

Read-out in experiment [8]: cysteine-aspartic acid protease (CASP8), CASP8 (gene 841)
The experiment in a line: LTEA_HepaRG_CASP8: Life Technologies and Expression Analysis (LTEA) Assay for cysteine-aspartic acid protease (CASP8) using HepaRG (AID 2283480). A digest of the protocol: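 qRT-PCR readout of CASP8 mRNA, normalized to three housekeeping genes, after 48 h chemical exposure of HepaRG cells; 8-point half-log series, top 100 uM, 0.5% DMSO vehicle. Bidirectional curve fitting against DMSO baseline.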

Read-out in experiment [9]: Cytochrome P450 (CYP2B6), CYP2B6 (gene 1555)
Briefly: LTEA_HepaRG_CYP2B6: Life Technologies and Expression Analysis (LTEA) Assay for Cytochrome P450 (CYP2B6) using HepaRG (AID 2283481). In a few lines:
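Human HepaRG, 48 h dosing, 0.5% DMSO vehicle, top dose 100 uM. CYP2B6 transcript by qRT-PCR, housekeeping-normalized, bidirectional curve fit.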

Read-out in experiment [10]: Cytochrome P450 2C19 (Homo sapiens) (UniProt P33261)
The experiment in a line: LTEA_HepaRG_CYP2C19: Life Technologies and Expression Analysis (LTEA) Assay for CYP2C19 using HepaRG (AID 2283482). A digest of the protocol:
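Endpoint: CYP2C19 mRNA change, bidirectional fit vs 0.5% DMSO. Cells: HepaRG, 48 h exposure, eight-point series topping at 100 uM. Quantitation: qRT-PCR normalized to ACTB, GAPDH, POLR2A.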

Read-out in the next experiment: CYP2C8 (gene 1558)
The experiment in a line: LTEA_HepaRG_CYP2C8: Life Technologies and Expression Analysis (LTEA) Assay for CYP2C8 using HepaRG (AID 2283483). A digest of the protocol:
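HepaRG (human liver line), 48 h chemical exposure, 8-pt half-log series from 100 uM, 0.5% DMSO vehicle. Readout: CYP2C8 transcript by qRT-PCR, housekeeping-normalized. Bidirectional fit vs DMSO baseline.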

Read-out in a further experiment: CYP2C9 (gene 1559)
The experiment in a line: LTEA_HepaRG_CYP2C9: Life Technologies and Expression Analysis (LTEA) Assay for CYP2C9 using HepaRG (AID 2283484). In a few lines: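 HepaRG, 48 h dosing, 8-pt half-log series, top 100 uM, 0.5% DMSO vehicle. Read-out: CYP2C9 transcript by TaqMan qRT-PCR, housekeeping-normalized (ACTB/GAPDH/POLR2A). Gain or loss fitted vs DMSO baseline.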

Read-out in a further experiment: CYP2E1 (gene 1571)
Briefly: LTEA_HepaRG_CYP2E1: Life Technologies and Expression Analysis (LTEA) Assay for CYP2E1 using HepaRG (AID 2283485). In a few lines:
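CYP2E1 transcript was measured by TaqMan qRT-PCR in human HepaRG cultures after 48 h chemical exposure (top 100 uM, half-log steps, 0.5% DMSO vehicle). Housekeeping-gene normalization; gain or loss fitted relative to DMSO baseline.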

Read-out in the next experiment: CYP4A11 (gene 1579)
The experiment in a line: LTEA_HepaRG_CYP4A11: Life Technologies and Expression Analysis (LTEA) Assay for CYP4A11 using HepaRG (AID 2283486). A digest of the protocol:
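Human hepatic HepaRG cultures receive duplicate 48 h exposures across a concentration-response series topping at 100 uM. Expression changes in CYP4A11 are measured by qRT-PCR relative to DMSO controls.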

Read-out in experiment [11]: Cytochrome P450 3A4 (Homo sapiens) (UniProt P08684)
The experiment in a line: LTEA_HepaRG_CYP3A4: Life Technologies and Expression Analysis (LTEA) Assay for CYP3A4 using HepaRG (AID 2283487). In a few lines:
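HepaRG, 48 h exposure, 8-pt CRC from 100 uM (half-log), 0.5% DMSO, duplicates; serum-free induction medium. Readout: CYP3A4 mRNA, qRT-PCR, ACTB/GAPDH/POLR2A normalization. Bidirectional fit vs DMSO.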

Read-out in experiment [12]: DNA damage-inducible transcript 3 (DDIT3), DDIT3 (gene 1649)
The experiment in a line: LTEA_HepaRG_DDIT3: Life Technologies and Expression Analysis (LTEA) Assay for DNA damage-inducible transcript 3 (DDIT3) using HepaRG (AID 2283488). A digest of the protocol:
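qRT-PCR readout (Fluidigm TaqMan), housekeeping-normalized to ACTB, GAPDH, POLR2A. HepaRG cells, 48 h exposure, 8-point half-log series from 100 uM in 0.5% DMSO, duplicates. Gain or loss of signal fitted against DMSO baseline.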

Read-out in experiment [13]: Pro-epidermal growth factor (Homo sapiens) (UniProt P01133)
The experiment in a line: LTEA_HepaRG_EGF: Life Technologies and Expression Analysis (LTEA) Assay for Epidermal growth factor (EGF) using HepaRG (AID 2283489). In a few lines:
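Concentration-response mRNA assay: HepaRG cells dosed 48 h (max 100 uM, 0.5% DMSO), EGF measured by qRT-PCR and normalized to ACTB/GAPDH/POLR2A.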

Read-out in experiment [14]: Early growth response protein 1 (EGR1) transcription factor, EGR1 (gene 1958)
The experiment in a line: LTEA_HepaRG_EGR1: Life Technologies and Expression Analysis (LTEA) Assay for Early growth response protein 1 (EGR1) transcription factor using HepaRG (AID 2283490). A digest of the protocol: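 HepaRG, 48 h exposure, 8-pt half-log series from 100 uM, 0.5% DMSO vehicle; EGR1 transcript by TaqMan qRT-PCR (Fluidigm array), housekeeping-normalized; bidirectional fit relative to DMSO baseline.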

Calls of active or inactive are those of the source. How the source made its calls: active means hit-call score of the fitted dose curve at least 0.9, where 1 is the maximum; inactive means score below 0.9.

Sequence of Cytochrome P450 3A4 (Homo sapiens) (P08684 whole entry, looked up): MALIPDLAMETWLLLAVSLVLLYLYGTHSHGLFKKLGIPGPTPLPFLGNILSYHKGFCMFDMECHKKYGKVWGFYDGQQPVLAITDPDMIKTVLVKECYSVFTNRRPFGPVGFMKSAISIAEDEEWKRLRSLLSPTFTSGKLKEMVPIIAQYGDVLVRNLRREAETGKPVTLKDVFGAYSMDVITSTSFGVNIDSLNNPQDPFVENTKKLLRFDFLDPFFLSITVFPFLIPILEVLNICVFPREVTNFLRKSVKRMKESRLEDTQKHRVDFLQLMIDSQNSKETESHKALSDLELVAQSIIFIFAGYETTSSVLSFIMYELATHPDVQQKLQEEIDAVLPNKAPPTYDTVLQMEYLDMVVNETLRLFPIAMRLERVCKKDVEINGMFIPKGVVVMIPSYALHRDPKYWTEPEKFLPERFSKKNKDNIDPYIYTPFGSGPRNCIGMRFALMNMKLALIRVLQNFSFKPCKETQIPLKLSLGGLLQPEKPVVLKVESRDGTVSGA
Sequence of Caspase-3 (Homo sapiens) (P42574 whole entry, looked up): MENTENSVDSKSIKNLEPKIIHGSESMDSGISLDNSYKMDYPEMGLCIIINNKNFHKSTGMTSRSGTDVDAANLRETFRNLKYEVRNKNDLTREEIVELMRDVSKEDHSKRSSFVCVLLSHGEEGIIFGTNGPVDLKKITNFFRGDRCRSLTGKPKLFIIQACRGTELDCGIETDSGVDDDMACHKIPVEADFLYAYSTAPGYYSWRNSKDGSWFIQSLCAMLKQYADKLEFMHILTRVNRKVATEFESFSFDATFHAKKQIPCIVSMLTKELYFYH
Sequence of Cytochrome P450 2C19 (Homo sapiens) (P33261 whole entry, looked up): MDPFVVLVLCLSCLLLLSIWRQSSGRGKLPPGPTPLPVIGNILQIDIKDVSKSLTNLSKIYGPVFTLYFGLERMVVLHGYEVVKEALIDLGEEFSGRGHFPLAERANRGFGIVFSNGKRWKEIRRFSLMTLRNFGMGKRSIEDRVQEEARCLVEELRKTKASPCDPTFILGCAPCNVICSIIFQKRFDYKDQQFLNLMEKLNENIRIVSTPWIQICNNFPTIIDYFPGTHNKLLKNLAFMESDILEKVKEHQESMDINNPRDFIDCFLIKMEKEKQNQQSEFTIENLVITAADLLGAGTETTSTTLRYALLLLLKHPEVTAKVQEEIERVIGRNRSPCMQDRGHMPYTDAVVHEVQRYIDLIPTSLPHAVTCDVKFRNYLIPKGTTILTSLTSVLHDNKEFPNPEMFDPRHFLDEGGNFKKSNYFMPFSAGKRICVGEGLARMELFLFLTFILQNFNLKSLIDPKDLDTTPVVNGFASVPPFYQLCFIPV
Sequence of Apoptosis regulator Bcl-2 (Homo sapiens) (P10415 whole entry, looked up): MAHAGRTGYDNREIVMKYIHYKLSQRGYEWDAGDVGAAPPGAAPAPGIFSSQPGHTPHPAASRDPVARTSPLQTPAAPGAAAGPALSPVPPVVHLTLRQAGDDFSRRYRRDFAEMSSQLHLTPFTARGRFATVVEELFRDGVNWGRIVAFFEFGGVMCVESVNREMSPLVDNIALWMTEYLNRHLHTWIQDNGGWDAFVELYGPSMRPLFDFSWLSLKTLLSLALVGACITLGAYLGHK

Take `C[C@]12CC[C@@H]3c4ccc(O)cc4CC[C@H]3[C@@H]1CC[C@@H]2O`: the compound was classed as inactive (in experiment [1]; with BCL2L11 (gene 10018); in [4]; in experiment [5]; with Caspase-3 (Homo sapiens); in experiment [6]). The compound was classed as inactive (in experiment [8]; with CYP2C9 (gene 1559); in experiment [12]; in [13]; in experiment [14]). Further, the AC50 is 50 µM (active) in experiment [2]; 68 µM (active) in experiment [3]; 79.5 µM (active) in experiment [7]; 1.73 µM (active) in experiment [9]; 5.7 µM (active) in experiment [10]; 4.16 µM (active) with CYP2C8 (gene 1558). The AC50 with CYP2E1 (gene 1571) was 50 µM (active); in the experiment with CYP4A11 (gene 1579), 76.9 µM (active); in experiment [11], 4.95 µM (active).

Consider `COC(=O)c1ccc(C(=O)OC)cc1`, for which the call (in [1]; in experiment [2]; with BCL2L11 (gene 10018); in experiment [3]; in experiment [4]; in [5]) was inactive. Further, the outcome (with Caspase-3 (Homo sapiens); in experiment [6]; in [7]; in experiment [8]; in [9]; in [10]) was inactive. The result (with CYP2C8 (gene 1558); with CYP2C9 (gene 1559); with CYP2E1 (gene 1571); in the experiment with CYP4A11 (gene 1579); in experiment [11]; in experiment [12]) was inactive. The compound was classed as inactive in experiment [13] and in experiment [14].

Turning to `O=C(c1ccc(OCCN2CCCCC2)cc1)c1c(-c2ccc(O)cc2)sc2cc(O)ccc12`, the AC50 in [1] is 67.7 µM (active); in experiment [8] it was 73.3 µM (active); in experiment [9] it was 80.5 µM (active); with CYP2C9 (gene 1559), 50 µM (active); with CYP2E1 (gene 1571), 69.1 µM (active); in experiment [12] it was 83.3 µM (active). Moreover, the half-maximal activity concentration (AC50) in [14] is 90.9 µM (active). For the same compound, the result (in experiment [2]; in the experiment with BCL2L11 (gene 10018); in [3]; in [4]; in experiment [5]; with Caspase-3 (Homo sapiens)) was inactive. Further, the call (in experiment [6]; in experiment [7]; with CYP2C8 (gene 1558); with CYP4A11 (gene 1579); in experiment [13]) was inactive.

Consider `C#C[C@]1(O)CC[C@H]2[C@@H]3CCc4cc(O)ccc4[C@H]3CC[C@@]21C`, for which the compound was called inactive (in experiment [1]; in experiment [2]; in experiment [3]; in [4]; in [5]; in the experiment with Caspase-3 (Homo sapiens)). Further, the call (in experiment [6]; in experiment [7]; in experiment [8]; with CYP2C9 (gene 1559); with CYP2E1 (gene 1571); with CYP4A11 (gene 1579)) was inactive. In addition, the compound was classed as inactive in experiment [11], in [12], in experiment [13] and in [14]. The AC50 in [9] is 4.05 µM (active); in experiment [10] it was 50 µM (active); in the experiment with CYP2C8 (gene 1558), 50 µM (active).
